Paper PMC8384837, “Expanding the binding specificity for RNA recognition by a PUF domain”

Molecular target: PUM1 PUF domain R5-KRC (Homo sapiens, UniProt Q14671 828-1176, C1007K;Q1011C)
Test: yeast three-hybrid, YBZ-1, SC-Leu-His + 0.5 mM 3-AT, 4 days
Conditions: tags: N-Gal4 AD-HA kept; label: inside an RPR1-promoter hybrid RNA with tandem MS2 sites; ssRNA
Method in brief: (§1)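 Each repeat of the Pumilio-1 PUF domain was randomized at its three base-contacting residues, and these libraries were co-expressed from a centromeric plasmid with matching RNA elements in strain YBZ-1. After four days on SC-Leu (input) or SC-Leu-His + 0.5 mM 3-AT (selection), the repeat regions were PCR-amplified and Illumina-sequenced. The interaction score compares variant frequency between input and selection as a log change, computed in log2 with a pseudocount of 1 for absent variants.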

Sequence of PUM1 PUF domain R5-KRC (Q14671 828-1176 C1007K/Q1011C): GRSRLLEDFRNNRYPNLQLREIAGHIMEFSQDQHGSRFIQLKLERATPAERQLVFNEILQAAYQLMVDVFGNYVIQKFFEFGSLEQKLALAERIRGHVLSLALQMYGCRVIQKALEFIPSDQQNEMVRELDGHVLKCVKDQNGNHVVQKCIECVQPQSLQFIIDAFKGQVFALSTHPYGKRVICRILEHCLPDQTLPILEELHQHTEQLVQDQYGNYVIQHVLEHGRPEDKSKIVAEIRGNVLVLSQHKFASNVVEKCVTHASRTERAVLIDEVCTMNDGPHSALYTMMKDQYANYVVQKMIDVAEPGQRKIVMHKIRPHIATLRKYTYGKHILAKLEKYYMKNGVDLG

Sequence | binding signal
GGCUAGAACUAGUGGAUCCCCCGGCGCCCGGCGGCUCGAGCCCGGGUAAGUGUCAAUAGUCUGCAUGCCGCCGGGCGCCAUGCCUGCAGGUCGACUCUAGAAAACAUG | 3.63 log2 enrichment (interaction score)
GGCUAGAACUAGUGGAUCCCCCGGCGCCCGGCGGCUCGAGCCCGGGUAAGUGUUAAUAGUCUGCAUGCCGCCGGGCGCCAUGCCUGCAGGUCGACUCUAGAAAACAUG | 3.89 log2 enrichment (interaction score)
GGCUAGAACUAGUGGAUCCCCCGGCGCCCGGCGGCUCGAGCCCGGGUAAGUGUGAAUAGUCUGCAUGCCGCCGGGCGCCAUGCCUGCAGGUCGACUCUAGAAAACAUG | 1.03 log2 enrichment (interaction score)
GGCUAGAACUAGUGGAUCCCCCGGCGCCCGGCGGCUCGAGCCCGGGUAAGUGUAAAUAGUCUGCAUGCCGCCGGGCGCCAUGCCUGCAGGUCGACUCUAGAAAACAUG | 2.12 log2 enrichment (interaction score)

Molecular target: PUM1 PUF domain R4-GNG (Homo sapiens, UniProt Q14671 828-1176, N971G;H972N;Q975G)
Test: as above
Conditions: tags: N-Gal4 AD-HA kept; label: inside an RPR1-promoter hybrid RNA with tandem MS2 sites; ssRNA
Method in brief: as §1

Sequence of PUM1 PUF domain R4-GNG (Q14671 828-1176 N971G/H972N/Q975G): as the sequence (Q14671 828-1176 C1007K/Q1011C) above, with N144G, H145N, Q148G, K180C, C184Q counted along it

Sequence | binding signal
GGCUAGAACUAGUGGAUCCCCCGGCGCCCGGCGGCUCGAGCCCGGGUAAGUGUACAUAGUCUGCAUGCCGCCGGGCGCCAUGCCUGCAGGUCGACUCUAGAAAACAUG | 2.39 log2 enrichment (interaction score)
GGCUAGAACUAGUGGAUCCCCCGGCGCCCGGCGGCUCGAGCCCGGGUAAGUGUAAAUAGUCUGCAUGCCGCCGGGCGCCAUGCCUGCAGGUCGACUCUAGAAAACAUG | 1.49 log2 enrichment (interaction score)
GGCUAGAACUAGUGGAUCCCCCGGCGCCCGGCGGCUCGAGCCCGGGUAAGUGUAUAUAGUCUGCAUGCCGCCGGGCGCCAUGCCUGCAGGUCGACUCUAGAAAACAUG | 3.28 log2 enrichment (interaction score)

Molecular target: PUM1 PUF domain R5-HRS (Homo sapiens, UniProt Q14671 828-1176, C1007H;Q1011S)
Test: as above
Conditions: tags: N-Gal4 AD-HA kept; label: inside an RPR1-promoter hybrid RNA with tandem MS2 sites; ssRNA
Method in brief: as §1

Sequence of PUM1 PUF domain R5-HRS (Q14671 828-1176 C1007H/Q1011S): as the sequence (Q14671 828-1176 C1007K/Q1011C) above, with K180H, C184S counted along it

Sequence | binding signal
GGCUAGAACUAGUGGAUCCCCCGGCGCCCGGCGGCUCGAGCCCGGGUAAGUGUCAAUAGUCUGCAUGCCGCCGGGCGCCAUGCCUGCAGGUCGACUCUAGAAAACAUG | 2.88 log2 enrichment (interaction score)
GGCUAGAACUAGUGGAUCCCCCGGCGCCCGGCGGCUCGAGCCCGGGUAAGUGUUAAUAGUCUGCAUGCCGCCGGGCGCCAUGCCUGCAGGUCGACUCUAGAAAACAUG | 4.01 log2 enrichment (interaction score)
GGCUAGAACUAGUGGAUCCCCCGGCGCCCGGCGGCUCGAGCCCGGGUAAGUGUGAAUAGUCUGCAUGCCGCCGGGCGCCAUGCCUGCAGGUCGACUCUAGAAAACAUG | 0.46 log2 enrichment (interaction score)
